PubChem BioAssay (NCATS)
Inconclusive results are not listed. Where a call stands in place of a potency, no number is given. Activity calls are given as the source filed them. Calls follow the shape of the dose curve; as a rule, active = well fitted inhibition curve with a large enough effect; inconclusive = small, poorly fitted or top-dose-only effect; inactive = flat fitted curve, though single readings scatter.

Molecular target: Calcium and integrin-binding protein 1 (Homo sapiens) (UniProt Q99828)
Sequence (Q99828 whole entry, looked up): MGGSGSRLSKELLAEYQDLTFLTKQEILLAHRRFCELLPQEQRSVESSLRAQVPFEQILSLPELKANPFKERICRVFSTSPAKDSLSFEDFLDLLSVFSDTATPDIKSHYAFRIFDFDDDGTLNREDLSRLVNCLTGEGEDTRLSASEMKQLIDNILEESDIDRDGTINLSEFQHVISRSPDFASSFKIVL
Assay: Primary qHTS for Identification of Calcium Integrin Binding Protein 1 (CIB1) Competitor (AID 1508620);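 also: GST tagged CIB1 binding a fluorescein labelled alphaIIb integrin peptide tracer; top concentration of the series differs between compounds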
Conditions: CIB1-GST / FITC-alphaIIb peptide fluorescence polarization; series mostly up to 114 µM
Method in brief: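 Fluorescence polarization competition: CIB1-GST (1 uM final) preincubated with compound 15 min at room temperature, then FITC-labeled alphaIIb peptide (100 nM final) added for another 15 min. Polarization read at Ex 480/Em 540.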

Q: With `Cc1ccc(OCCn2c(CCNC(=O)C3CCCCC3)nc3ccccc32)cc1` as the compound, how does the Potency read?
A: inactive

Q: How did the Potency turn out when `O=C(Nc1ccc2ccccc2c1)Nc1nnc(Br)s1` was run?
A: inactive

Q: Which Potency does the source give for `Cc1ccc(-c2no[n+]([O-])c2C#N)cc1` here?
A: inactive

Q: Which Potency does the source give for `Cn1cccc1CN=C1NC2=C(C(=O)CCC2)C(c2[nH]ncc2Cl)N1` (configuration not stated) here?
A: inactive

Q: `c1nc(NCCC2CCCO2)c2cc(-c3ccc4c(c3)OCO4)ccc2n1` (configuration not stated) was tested. Which Potency did it give?
A: inactive

Q: For `NC(=O)C1CCN(c2nc(-c3cccc4sc5ccccc5c34)cs2)CC1`, which Potency is on record?
A: inactive

Q: For `COc1ccc(O)c(CNc2ccc(S(=O)(=O)Nc3nccs3)cc2)c1`, which Potency is on record?
A: inactive

Q: `O=C(Nc1ccc(F)c(C(F)(F)F)c1)Nc1nnc(-c2cccnc2)s1` was tested. Which Potency did it give?
A: inactive

Q: How did the Potency turn out when `O=C(O)c1ccc2c(c1)C(=O)N([C@H](Cc1ccc(-c3ccccc3)cc1)C(=O)O)C2=O` was run?
A: inactive

Q: `N#Cc1c(-c2ccc(F)c(Br)c2)no[n+]1[O-]` was tested. Which Potency did it give?
A: inactive

Q: How did the Potency turn out when `CC(=O)Nc1sc2cnccc2c1-c1nc2ccccc2s1` was run?
A: inactive

Q: For `CC(=O)Nc1sc2c(c1-c1ccc3c(c1)OCO3)CCNC2`, which Potency is on record?
A: inactive

Q: For `Cc1ccc(NS(=O)(=O)c2ccc(F)cc2)cc1C`, which Potency is on record?
A: inactive

Q: How did the Potency turn out when `O=C1CCCC2=C1C(c1cccnc1)N=C(Nc1nc3ccccc3o1)N2` (configuration not stated) was run?
A: inactive

Q: Which Potency does the source give for `O=C(Nc1ccc(-c2nc3ccccc3[nH]2)cc1)c1ccc(C(F)(F)F)cc1` here?
A: inactive

Q: With `Cc1ccc(OCCn2c(CCNC(=O)C3CCCCCC3)nc3ccccc32)cc1` as the compound, how does the Potency read?
A: inactive

Q: `O=C1CCc2cc(S(=O)(=O)Nc3ccc4ncccc4c3)ccc2N1` was tested. Which Potency did it give?
A: inactive

Q: For `CCCCc1nnc(-c2cnn(C)c2N)n1CCCn1ccnc1`, which Potency is on record?
A: inactive

Q: Which Potency does the source give for `CC(C)(C)c1cccc(-n2cnc3cc(C(=O)N4CCCCC4)ccc32)c1` here?
A: inactive

Q: How did the Potency turn out when `NC(=O)C1CCN(c2nc(-c3ccc(Oc4ccccc4)cc3)cs2)CC1` was run?
A: inactive

Q: For `COc1ccc(O)c(C2Nc3ccccc3C(=O)N2Cc2ccccc2)c1` (configuration not stated), which Potency is on record?
A: inactive

Q: For `Cc1c(C(=O)OC[C@H]2CCCO2)[nH]c2c1C(=O)CC(c1ccco1)C2` (some centres not stated), which Potency is on record?
A: inactive
